Assay results: ChEMBL document CHEMBL3988442, “University of Dundee, Small-Polar-MMV Screening Library” (2021)

target: T1, Aspartate--tRNA(Asp/Asn) ligase (Mycobacterium tuberculosis (strain ATCC 25618 / H37Rv)) (UniProt P9WFW3); test: Assay for Asp RNA synthetase-1 from Mycobacterium tuberculosis; format: functional; design: scale not given: in the data most compounds retested in dose-response had high values; settings: 30 µM
T1 sequence (whole entry): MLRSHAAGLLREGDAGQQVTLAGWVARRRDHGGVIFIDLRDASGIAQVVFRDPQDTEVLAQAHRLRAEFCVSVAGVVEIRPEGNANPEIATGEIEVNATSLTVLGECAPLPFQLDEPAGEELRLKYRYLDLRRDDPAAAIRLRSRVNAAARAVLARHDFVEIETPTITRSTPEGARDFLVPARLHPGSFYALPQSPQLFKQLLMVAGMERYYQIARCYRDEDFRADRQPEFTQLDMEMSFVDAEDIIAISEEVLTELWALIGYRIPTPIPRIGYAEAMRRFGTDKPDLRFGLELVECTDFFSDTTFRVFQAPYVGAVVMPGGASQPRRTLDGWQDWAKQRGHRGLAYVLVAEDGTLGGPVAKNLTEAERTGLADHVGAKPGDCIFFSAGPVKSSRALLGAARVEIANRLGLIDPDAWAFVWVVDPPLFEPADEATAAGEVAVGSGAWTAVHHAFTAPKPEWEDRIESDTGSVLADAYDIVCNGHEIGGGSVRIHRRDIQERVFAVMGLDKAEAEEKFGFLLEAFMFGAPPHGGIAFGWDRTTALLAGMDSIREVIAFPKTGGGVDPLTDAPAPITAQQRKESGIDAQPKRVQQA

Compound | Percent Effect [%]
O=C(O)[C@]12CCCN(Cc3ccncc3)[C@@H]1CCN(c1cnccn1)C2 | 0.862
COc1c(CNC2CCc3c(Cl)cccc32)c(C)nn1C (stereo not given) | -1.71
O=C1O[C@@H]2CN(Cc3ccccc3)C[C@@H]2N1CCCN1CCOCC1 | -3.37
CN(Cc1cc[nH]n1)C(=O)c1cccc(CCC(C)(C)O)c1 | -0.264
O=C(Nc1cccc(OCc2cccc(F)c2)c1)C1COCCO1 (stereo not given) | 0.563
Cc1cnn(C2CN(CC(O)c3ccc4c(c3)OCCO4)C2)c1 (stereo not given) | -4.61
Cc1cnn(CCNCc2ccc(OCc3csc(C)n3)cc2)c1 | -0.126
CCOc1cccc(C(C)NCc2ccc(OC)c(OC)c2OC)c1 (stereo not given) | -1.94
CN(C)CCn1c(=O)oc2ccc(NC(=O)C3CCCO3)cc21 (stereo not given) | -2.08
O=C1N(Cc2ccc(F)c(F)c2)CCCC12CCN(C1CCSCC1)C2 (stereo not given) | -5.55
CN(C)C(=O)CN(C)C(=O)c1cnc(Cc2ccc(F)cc2)s1 | -1.57
CC(NC(=O)Cn1cccn1)c1cccnc1 (stereo not given) | -1.34
COc1ccc(F)c(CN2CCC3(CCC(=O)N(CC(N)=O)C3)CC2)c1 | -3.94
FC(F)(F)C1CCCn2c(CNCc3ccsc3)nnc21 (stereo not given) | -1.78
Cc1cc(F)ccc1OC1(C(=O)O)CCN(Cc2cccnc2N)CC1 | -3.76
Cc1ccc(CNCc2nnc3n2CCCC3C(F)(F)F)s1 (stereo not given) | 4.24
CC1CCN(C(CNC(=O)CCn2cccn2)c2cccs2)CC1 (stereo not given) | -0.241
CSCCC1c2nc[nH]c2CCN1Cc1ccnc2ccccc12 (stereo not given) | 5.78
CC(C)c1nccn1CCCNC(=O)c1ccc(-c2cncnc2)nc1 | -1.78
COc1ccccc1CN1C(=O)O[C@@H]2CN(c3nccs3)C[C@@H]21 | -1.39

Compound | Percent Effect [%]
CCN(CC)CC(=O)NCCc1csc(N2CCCC2)n1 | 1.28
Cc1oc(C(=O)O)cc1S(=O)(=O)Nc1c(F)cccc1-n1cccn1 | -2.17
O=C(NC1(c2nnn(CCO)n2)CCCC1)c1ccccc1 | -6.13
CCN(CC1CN(CCc2ccccn2)CCO1)c1cccnn1 (stereo not given) | -1
Cc1cccc(CN2C[C@H]3OC(=O)N(CCCN4CCOCC4)[C@H]3C2)n1 | -2.42
Cc1ccc(S(=O)(=O)NCCNC(=O)c2ccoc2)cc1F | -4.4
CCOCC(=O)N1C[C@@H](NC(C)=O)[C@H](c2ccc(OC)cc2)C1 | -0.287
Cc1ccc(C#N)c(N2CCC(c3nccn3Cc3cscn3)CC2)n1 | 2.26
CCc1nc(C)c(C(=O)N2C[C@H]3CC[C@@H]2CN(S(=O)(=O)N(C)C)C3)s1 | -1.85
Cc1nn(C)c(Cl)c1C1CCCN1c1ncnc2sccc12 (stereo not given) | -2.03
CS(=O)(=O)NCCC(=O)NC1CCc2nccn2C1 (stereo not given) | 3.25
CC(C)c1cccc(CSc2nnc(CN3CCCC3=O)o2)n1 | 1.44
Cc1ccsc1CNC(=O)NC1CCCc2c1cnn2CCO (stereo not given) | -1.99
CN(CC1(O)CCCN(CCC2CCCCC2)C1=O)C1CCOCC1 (stereo not given) | 0.172
CCC(=O)NCC(=O)NCc1cc(Br)ccc1OC(F)F | -1.92
COc1cccc(CN(C)C(=O)CN2CCN(CCO)CC2)c1 | -0.747
Cc1noc(C)c1C(=O)N(C)Cc1nc(-c2ccccn2)no1 | -3.85
CC(Sc1nnnn1C1CCOCC1)C(=O)NC1CCCCC1 (stereo not given) | 1.09
Cc1cc(CN(C)C2CCCN(c3cccnn3)C2)on1 (stereo not given) | 0.172
CCCC(NC(=O)c1cc(C)n(C2CC2)c1C)c1nnn[nH]1 (stereo not given) | -0.908
